Measurements published in PubChem BioAssay (NCATS).
Where “and” joins values, the source holds several entries; their conditions need not be identical. Identical values can stand only once. Records with an inconclusive call do not appear. Calls of active or inactive are those of the source. Unless noted, calls come from the whole dose curve; as a rule, active = well fitted curve in the direction sought with a large enough effect; inconclusive = small, poorly fitted or top-dose-only effect, or another doubt; inactive = no such curve, though single readings can be large; an effect the other way counts as inactive or inconclusive.

Experiments:
[1] = biological target: Estrogen receptor (Homo sapiens) (UniProt P03372); assay: qHTS assay for small molecule agonists of estrogen receptor alpha signaling (AID 588514; calls by dose curve;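 note: 0% = vehicle only and 100% = reference agonist; nearly all actives have a fitted effect of over 70% in size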)
Procedure, shortened: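 Reporter-gene assay. […] controls beta-lactamase in HEK 293 GripTite cells; after 18 hrs with compound, CCF4 substrate is added for 2 hrs and fluorescence is read.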

[2] = biological target: Peroxisome proliferator-activated receptor gamma (Homo sapiens) (UniProt P37231); assay: qHTS assay for small molecule agonists of peroxisome proliferator-activated receptor gamma signaling (AID 588536; active = well fitted curve in the direction sought with a large enough effect in the signal ratio, with a control signal flat, not every such curve was filed as active; the % refers to the signal ratio;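 note: 0% = DMSO basal wells and 100% = rosiglitazone at 2 µM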)
Procedure, shortened: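 GeneBLAzer PPAR-gamma-UAS-bla HEK293 cells in 1% charcoal/dextran-treated FBS medium were treated 16 h at 37 C with compounds. Beta-lactamase activity was read by CCF4 ratio (460/530 nm). Response was normalized to 2 uM rosiglitazone (100%) and DMSO, then Hill-fitted for EC50 and efficacy.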

[3] = biological target: Peroxisome proliferator-activated receptor gamma (Homo sapiens) (UniProt P37231); assay: qHTS assay for small molecule antagonists of peroxisome proliferator-activated receptor gamma signaling (AID 588537; active = well fitted inhibition curve with a large enough effect in the signal ratio, with a control signal flat, not every such curve was filed as active; the % refers to the signal ratio;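 note: reporter cells co-stimulated with 50 nM rosiglitazone agonist during compound treatment; % of control where 0% means no effect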)
Procedure, shortened: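 PPAR-gamma-UAS-bla HEK293 cells (3000/well, 1% charcoal/dextran-stripped FBS) were preincubated 6-6.5 h at 37 C, given titrated compounds, then stimulated with 50 nM rosiglitazone for 16 h. Beta-lactamase activity was read with CCF4 dye; IC50 came from Hill fits.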

[4] = biological target: Vitamin D3 receptor (Homo sapiens) (UniProt P11473); assay: qHTS assay for small molecule agonists of vitamin D receptor signaling (AID 588543; calls by dose curve;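 note: 0% = DMSO basal and 100% = reference agonist control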)
Procedure, shortened: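 β-lactamase reporter, VDR-UAS-bla HEK293T, agonist mode. Cells plated 5 h at 37 °C, compound titration 16 h at 37 °C, CCF4 dye 2 h RT, ratio 460/530 nm. Hill fit → EC50, efficacy vs 50 nM 1α,25-(OH)2D3.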

[5] = qHTS assay for small molecule agonists of retinoid X receptor alpha signaling (AID 588544; calls by dose curve;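 for activation: 0% = DMSO basal wells and 100% = reference agonist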); conditions: HEK293T RXRa-UAS-bla, beta-lactamase reporter, 18 h; 530 nm emission
[6] = biological target: Retinoic acid receptor RXR-alpha (Homo sapiens) (UniProt P19793); assay: as above
[7] = biological target: Thyroid hormone receptor beta (Homo sapiens) (UniProt P10828); assay: qHTS assay for small molecule agonists of thyroid hormone receptor beta signaling (AID 588545; calls by dose curve)
Procedure, shortened: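 HEK 293 TR-UAS-bla; agonist mode; 18 hrs, 37 C; CCF4, ex 405/em 460 and 530 nm; norm. T3 10 nM = 100%, DMSO = 0%; Hill fit → EC50, efficacy.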

[8] = qHTS assay for small molecule antagonists of retinoid X receptor alpha signaling (AID 588546; active = well fitted inhibition curve with a large enough effect in the signal ratio, with a control signal flat, not every such curve was filed as active; the % refers to the signal ratio;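 note: cells stimulated with 9-cis-retinoic acid as agonist; % is set by controls: 0 for no effect and ±100 for the full control effect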); conditions: HEK293T RXRa-UAS-bla, beta-lactamase ratio, antagonist mode; measured here: W530 green channel, cytotoxicity proxy
Procedure, shortened: (§1)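 Beta-lactamase reporter inhibition, read as CCF4 fluorescence ratio (ex 405, em 460/530 nm) after 2 h at RT. HEK293T UAS-bla cells, 2500/well, were stimulated with 9-cis-RA at 500 or 100 nM final alongside test compound for 18 h at 37 C.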

[9] = biological target: Retinoic acid receptor RXR-alpha (Homo sapiens) (UniProt P19793); assay: as above; conditions: HEK293T RXRa-UAS-bla, beta-lactamase ratio, antagonist mode
Procedure, shortened: as §1

[10] = biological target: Thyroid hormone receptor beta (Homo sapiens) (UniProt P10828); assay: qHTS assay for small molecule antagonists of thyroid hormone receptor beta signaling (AID 588547; active = well fitted inhibition curve with a large enough effect in the signal ratio, with a control signal flat, not every such curve was filed as active; the % refers to the signal ratio;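 note: cells stimulated with 0.4 nM T3 agonist during compound exposure; series mostly up to about 77 µM; % is set by controls: 0 for no effect and ±100 for the full control effect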); conditions: TR-UAS-bla HEK293, beta-lactamase ratio, antagonist mode, 18 h
Procedure, shortened: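 TR-UAS-bla GripTite HEK293 cells in 2% charcoal/dextran FBS medium were preincubated 4 h at 37 C, given compound (0.59 nM to 92 uM) plus 0.4 nM T3 (final) for 18 h, then CCF4 for 2 h at RT; Hill fit gave IC50.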

[11] = qHTS assay for small molecule activators of the p53 signaling pathway (AID 651743; active = well fitted activation curve with a large enough effect in the signal ratio, not every such curve was filed as active; the % refers to the signal ratio; note: series mostly up to about 92 µM; % of control where 0% means no effect); conditions: HCT-116 p53RE-bla, beta-lactamase FRET ratio, 16 h; activation: stronger effect = higher value
Procedure, shortened: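 p53RE-bla HCT-116 cells with a stably integrated beta-lactamase reporter under p53 response elements were plated, rested 5 hours at 37 C/5% CO2, then exposed to compounds in DMSO for 16 hours at 37 C. LiveBLAzer B/G FRET substrate was read after 2 hours at room temperature.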

[12] = qHTS assay for environmental chemicals that activate the Aryl hydrocarbon Receptor (AhR) signaling pathway (AID 651777); conditions: 1A2-DRE human hepatoma cells, luciferase, 24 h; activation: stronger effect = higher value; note: % of control where 0% means no effect; nearly all actives have a fitted effect of over 15% in size
Procedure, shortened: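 Human hepatoma 1A2-DRE cells stably carrying a DRE/CYP1A2 promoter–luciferase reporter, 1,200 cells/well, exposed to compound 24 hr at 37 C. Luciferase read by One-Glo luminescence after 30 min at room temperature; increased signal marks AhR activation.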

[13] = biological target: Peroxisome proliferator-activated receptor alpha (Homo sapiens) (UniProt Q07869); assay: qHTS assay for small molecule agonists of the peroxisome proliferator-activated receptor alpha (PPARalpha) signaling pathway (AID 651778); conditions: PathHunter PPARalpha complementation, chemiluminescence, 6 h; max response: stronger effect = higher value; note: % of control where 0% means no effect
Procedure, shortened: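 Cells plated at 2,000/well and held overnight at 37 C, 5% CO2, then compound added by pin tool for 6 hr; after PathHunter detection reagent and 60 min at room temperature, chemiluminescence from enzyme complementation was read.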

[14] = qHTS assay for small molecule agonists of the antioxidant response element (ARE) signaling pathway measured by Nrf2-dependant transcriptional activity (AID 720636; active = well fitted curve in the direction sought with a large enough effect in the repeat runs; an effect the other way counts as inactive or inconclusive; note: % of control where 0% means no effect)
Procedure, shortened: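 ARE-luc HepG2 cells carrying an Nrf2-responsive luciferase reporter, in medium with 1% dialyzed FBS, exposed to compound for 16 hr at 37 C, 5% CO2. Luminescence read 30 min after ONE-Glo addition.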

[15] = qHTS assay for small molecule agonists of the antioxidant response element (ARE) signaling pathway measured by Nrf2-dependant transcriptional activity - cell viability counter screen (AID 720653; active = well fitted curve in the direction sought with a large enough effect in the repeat runs; an effect the other way counts as inactive or inconclusive; note: % is set by controls: 0 for no effect and ±100 for the full control effect); conditions: ARE-bla HepG2 viability, CellTiter-Glo ATP luminescence, 16 h; max response: stronger effect = lower value
Procedure, shortened: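 ARE-bla HepG2 cells (2,000/well) rested 5 hrs at 37C/5% CO2, then exposed to compounds in DMSO for 16 hrs. Viability was read in the same wells as intracellular ATP by luminescence, 30 min at room temperature after reagent addition.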

[16] = qHTS assay for cell viability of HEK293 cells (AID 743288); conditions: ATP luminescence (CellTiter-Glo), 18 h; max response: stronger effect = lower value; note: % is set by controls: 0 for no effect and ±100 for the full control effect; nearly all actives have a fitted effect of over 50% in size
Procedure, shortened: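 Environmental chemicals tested in qHTS format against parental HEK293 cells; 18 h treatment, 37 C; read-out ATP luminescence (CellTiter-Glo), 30 min RT development.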

[17] = qHTS assay for cell viability of the p53RE-bla HCT-116 cell line (AID 743292); note: % is set by controls: 0 for no effect and ±100 for the full control effect; nearly all actives have a fitted effect of over 55% in size
Procedure, shortened: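 CellSensor p53RE-bla HCT-116 cells (4,000/well) pre-incubated 5 h at 37 C, then exposed to compounds in DMSO for 16 h at 37 C. Viability read as ATP content by CellTiter-Glo luminescence after 30 min at room temperature.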

[18] = biological target: Nuclear receptor subfamily 1 group I member 2 (Rattus norvegicus) (UniProt Q9R1A7); assay: qHTS assay for small molecule activators of the rat pregnane X receptor (rPXR) signaling pathway (AID 651751; call rule not given here; note: 0% is about no effect); conditions: rPXR reporter cells, luciferase (One-Glo), 24 h
[19] = qHTS assay for small molecule activators of the human pregnane X receptor (PXR) signaling pathway (AID 720659; call rule not given here; note: 0% is about no effect)
[20] = qHTS assay for small molecule antagonists of peroxisome proliferator-activated receptor delta signaling (AID 588535); conditions: HEK293T PPARd-UAS-bla, beta-lactamase FRET ratio, 18 h; 460 nm channel;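 note: cells co-treated with a PPAR-delta agonist as stimulator during compound exposure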
Procedure, shortened: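 GeneBLAzer PPAR-delta-UAS-bla HEK293T cells in medium with 2% charcoal/dextran FBS were preincubated 5 hrs at 37 C, then given compounds, incubated 18 hrs at 37 C, and read by CCF4 beta-lactamase fluorescence; IC50 from Hill fits.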

Chain of Nuclear receptor subfamily 1 group I member 2 (Rattus norvegicus) (Q9R1A7 whole entry, looked up): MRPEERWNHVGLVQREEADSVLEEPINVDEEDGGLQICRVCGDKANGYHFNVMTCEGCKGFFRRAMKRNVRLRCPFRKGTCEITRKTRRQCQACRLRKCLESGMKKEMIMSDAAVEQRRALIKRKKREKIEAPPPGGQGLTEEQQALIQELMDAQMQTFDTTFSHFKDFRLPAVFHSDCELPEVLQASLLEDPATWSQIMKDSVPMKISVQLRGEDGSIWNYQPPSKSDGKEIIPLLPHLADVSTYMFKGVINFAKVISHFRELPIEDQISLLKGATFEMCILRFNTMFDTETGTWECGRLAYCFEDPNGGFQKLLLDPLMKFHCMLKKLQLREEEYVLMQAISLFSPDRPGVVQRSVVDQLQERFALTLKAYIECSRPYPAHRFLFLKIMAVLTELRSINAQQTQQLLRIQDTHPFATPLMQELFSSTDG
Chain of Peroxisome proliferator-activated receptor gamma (Homo sapiens) (P37231 whole entry, looked up): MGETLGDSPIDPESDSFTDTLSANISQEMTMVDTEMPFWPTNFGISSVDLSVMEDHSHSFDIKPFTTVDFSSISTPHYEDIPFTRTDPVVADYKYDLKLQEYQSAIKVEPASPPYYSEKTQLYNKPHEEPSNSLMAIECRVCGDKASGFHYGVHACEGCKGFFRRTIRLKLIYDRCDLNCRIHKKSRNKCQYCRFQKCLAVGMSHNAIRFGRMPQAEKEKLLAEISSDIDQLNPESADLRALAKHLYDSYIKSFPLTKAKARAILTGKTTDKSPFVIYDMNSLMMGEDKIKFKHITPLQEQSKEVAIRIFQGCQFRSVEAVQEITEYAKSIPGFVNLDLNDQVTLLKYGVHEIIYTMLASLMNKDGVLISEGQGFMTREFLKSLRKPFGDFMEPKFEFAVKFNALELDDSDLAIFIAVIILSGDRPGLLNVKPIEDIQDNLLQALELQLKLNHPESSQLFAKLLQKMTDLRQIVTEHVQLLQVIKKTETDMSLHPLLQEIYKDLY
Chain of Peroxisome proliferator-activated receptor alpha (Homo sapiens) (Q07869 whole entry, looked up): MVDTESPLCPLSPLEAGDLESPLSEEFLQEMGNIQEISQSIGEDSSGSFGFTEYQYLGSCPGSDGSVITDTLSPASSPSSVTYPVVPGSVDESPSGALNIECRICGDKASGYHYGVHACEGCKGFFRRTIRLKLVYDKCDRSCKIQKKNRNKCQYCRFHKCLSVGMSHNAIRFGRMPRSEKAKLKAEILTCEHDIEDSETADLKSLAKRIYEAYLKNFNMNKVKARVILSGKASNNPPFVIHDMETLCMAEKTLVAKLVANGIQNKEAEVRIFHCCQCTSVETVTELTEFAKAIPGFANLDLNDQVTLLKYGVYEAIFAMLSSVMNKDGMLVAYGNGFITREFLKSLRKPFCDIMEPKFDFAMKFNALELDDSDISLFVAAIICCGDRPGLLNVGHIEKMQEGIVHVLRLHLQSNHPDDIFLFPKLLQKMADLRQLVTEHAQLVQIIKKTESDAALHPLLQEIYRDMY
Chain of Thyroid hormone receptor beta (Homo sapiens) (P10828 whole entry, looked up): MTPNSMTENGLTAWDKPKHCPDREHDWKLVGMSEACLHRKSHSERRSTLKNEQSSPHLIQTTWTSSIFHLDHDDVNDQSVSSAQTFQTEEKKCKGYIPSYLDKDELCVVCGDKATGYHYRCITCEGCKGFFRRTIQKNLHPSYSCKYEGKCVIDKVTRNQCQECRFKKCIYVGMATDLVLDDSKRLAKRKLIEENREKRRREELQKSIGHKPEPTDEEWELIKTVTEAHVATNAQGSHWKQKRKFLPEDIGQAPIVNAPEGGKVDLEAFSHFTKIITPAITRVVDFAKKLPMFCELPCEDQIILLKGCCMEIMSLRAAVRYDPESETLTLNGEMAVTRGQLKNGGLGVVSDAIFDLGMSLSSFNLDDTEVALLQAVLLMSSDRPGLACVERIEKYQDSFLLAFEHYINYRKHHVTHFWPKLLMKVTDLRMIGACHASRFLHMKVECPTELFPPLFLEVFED
Chain of Estrogen receptor (Homo sapiens) (P03372 whole entry, looked up): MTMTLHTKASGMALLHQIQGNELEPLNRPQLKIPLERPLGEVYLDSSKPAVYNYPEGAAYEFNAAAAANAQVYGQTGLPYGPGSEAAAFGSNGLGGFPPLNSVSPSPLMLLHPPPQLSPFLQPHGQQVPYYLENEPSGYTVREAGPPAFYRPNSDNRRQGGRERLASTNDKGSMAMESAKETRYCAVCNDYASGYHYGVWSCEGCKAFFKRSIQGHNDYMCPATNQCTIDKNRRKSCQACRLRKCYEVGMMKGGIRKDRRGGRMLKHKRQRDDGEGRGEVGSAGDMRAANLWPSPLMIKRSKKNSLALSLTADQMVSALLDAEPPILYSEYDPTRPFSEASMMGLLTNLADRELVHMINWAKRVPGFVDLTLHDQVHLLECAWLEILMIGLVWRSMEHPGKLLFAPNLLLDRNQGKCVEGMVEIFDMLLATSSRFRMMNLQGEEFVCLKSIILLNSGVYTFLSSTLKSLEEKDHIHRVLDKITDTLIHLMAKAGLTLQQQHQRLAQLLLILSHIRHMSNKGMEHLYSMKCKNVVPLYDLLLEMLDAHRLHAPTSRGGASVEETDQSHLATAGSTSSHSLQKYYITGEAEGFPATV
Chain of Vitamin D3 receptor (Homo sapiens) (P11473 whole entry, looked up): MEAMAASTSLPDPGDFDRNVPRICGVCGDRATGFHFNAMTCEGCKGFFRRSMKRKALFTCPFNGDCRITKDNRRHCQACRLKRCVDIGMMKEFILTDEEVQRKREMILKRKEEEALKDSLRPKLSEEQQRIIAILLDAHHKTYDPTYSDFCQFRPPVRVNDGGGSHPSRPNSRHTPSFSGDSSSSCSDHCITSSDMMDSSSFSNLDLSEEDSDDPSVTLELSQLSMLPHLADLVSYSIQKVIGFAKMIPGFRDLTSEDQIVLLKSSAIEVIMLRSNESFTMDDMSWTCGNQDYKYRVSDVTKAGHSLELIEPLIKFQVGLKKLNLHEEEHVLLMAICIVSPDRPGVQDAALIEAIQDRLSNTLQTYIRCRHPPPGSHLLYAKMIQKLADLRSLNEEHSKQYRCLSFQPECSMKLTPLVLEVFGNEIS
Chain of Retinoic acid receptor RXR-alpha (Homo sapiens) (P19793 whole entry, looked up): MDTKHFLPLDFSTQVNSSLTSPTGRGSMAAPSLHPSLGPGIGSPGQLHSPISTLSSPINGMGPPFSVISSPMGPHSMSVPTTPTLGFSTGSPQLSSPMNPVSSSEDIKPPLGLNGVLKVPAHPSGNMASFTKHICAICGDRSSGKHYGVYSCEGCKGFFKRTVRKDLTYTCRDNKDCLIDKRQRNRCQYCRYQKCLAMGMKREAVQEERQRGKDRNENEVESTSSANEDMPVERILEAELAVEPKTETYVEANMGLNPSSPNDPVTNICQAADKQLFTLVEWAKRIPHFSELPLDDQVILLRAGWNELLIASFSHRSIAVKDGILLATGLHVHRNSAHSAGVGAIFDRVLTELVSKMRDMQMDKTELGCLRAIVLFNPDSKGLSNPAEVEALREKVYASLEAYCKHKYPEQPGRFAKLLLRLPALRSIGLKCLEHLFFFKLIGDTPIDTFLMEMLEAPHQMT

Row | Compound | Potency [1] | outcome [2] | Potency [3] | outcome [4] | max response [5] | Potency [6] | Potency [7] | max response [8] | max response [9] | activity change % (negative = inhibition) [10] | activation [11] | activation [12] | max response [13] | Potency [14] | max response [15] | max response [16] | Potency [17] | max response [18] | outcome [19] | max response [20]
1 | Brc1ccc(Br)c(Br)c1 | inactive | inactive | inactive | inactive | 0.274% | inactive | inactive | -16.3% | -14.6% (inactive) | -13.9% (inactive) | -2.82% (inactive) | 2.73% (inactive) | -4.16% (inactive) | inactive | -18% (inactive) | -15.6% (inactive) | inactive | -1.74% (inactive) | inactive | 
2 | Cc1cc(C)c(N)c(Cl)c1 | inactive | inactive | inactive | inactive | -1.71% | inactive | inactive |  |  | -1.82% (inactive) | -7.91% (inactive) | -1.79% (inactive) | -1.91% (inactive) | inactive | 2.61% (inactive) | -10.1% (inactive) | inactive | -0.981% (inactive) | inactive | 24.2%
3 | C=CC(=O)NC(C)(C)CS(=O)(=O)O | inactive | inactive | inactive | inactive | -14.1% and -12.4% | inactive |  | 6.06% and 6.67% | -8.43% (inactive) and -30.3% (inactive) | 13.1% (inactive) and 23.4% (inactive) | 2.63% (inactive) and -4% (inactive) | 1.15% (inactive) and -0.952% (inactive) | 2.58% (inactive) and -1.53% (inactive) | inactive | -6.76% (inactive) and -9.12% (inactive) | -20.6% (inactive) and -8.34% (inactive) | inactive | -5.7% (inactive) and -3.87% (inactive) | inactive | 15.1% and -58.6%
4 | OCCC(F)(F)C(F)(F)C(F)(F)C(F)(F)C(F)(F)C(F)(F)C(F)(F)C(F)(F)F |  |  |  | inactive | -23.4% | inactive | inactive | -18.9% | -9.11% (inactive) |  | 2.93% (inactive) | 0.162% (inactive) |  | inactive | -8.07% (inactive) | -9.6% (inactive) | inactive | -1.29% (inactive) |  | -9.21%
5 | CCOC(=O)CCCCCCCCC(=O)OCC | inactive | inactive | inactive |  | 3.8% | inactive | inactive | -7.52% | 0.487% (inactive) |  | -5.93% (inactive) | 0.108% (inactive) | -3.28% (inactive) | inactive | -13.4% (inactive) | -4.17% (inactive) | inactive | 2.58% (inactive) | inactive | 
6 | CC(C)(C)c1n[nH]c(=O)n(N)c1=O |  | inactive | inactive | inactive | -20% | inactive | inactive | -5.34% | -3.59% (inactive) | 0.427% (inactive) | 1.96% (inactive) | -0.927% (inactive) |  | inactive | -8.89% (inactive) | -15.1% (inactive) | inactive | 8.96% (inactive) | inactive | -9.84%
7 | CC1(C)C(C=C(Cl)Cl)[C@H]1C(=O)OCc1cccc(Oc2ccccc2)c1 (some centres undefined) |  |  |  |  |  |  |  | -16.1% |  | 5.41% (inactive) | -1.46% (inactive) |  | -1.89% (inactive) | inactive | -12.3% (inactive) | -12.9% (inactive) | inactive |  |  | 35.5%
8 | CC(=O)OC(C)(C)C1CC=C(C)CC1 (centres undefined) | inactive | inactive | inactive | inactive | -9.79% | inactive | inactive | -19.2% | -1.89% (inactive) | -6.17% (inactive) | -1.29% (inactive) | -2.57% (inactive) | -5.04% (inactive) | inactive | -6.08% (inactive) | -11.3% (inactive) | inactive | -1.76% (inactive) | inactive | -21.5%
9 | Nc1nc(N)nc(-c2ccccc2)n1 | inactive | inactive |  |  | -9.5% | inactive | inactive | -13.3% | -4.65% (inactive) | 13.3% (inactive) |  | 5.62% (inactive) | 0.149% (inactive) |  | -8.33% (inactive) | -4.29% (inactive) | inactive | 2.49% (inactive) | inactive | 20.7%
10 | NCCCCCCCCCCC(=O)O |  | inactive | inactive | inactive | -7.72% | inactive |  |  |  | -1.93% (inactive) | 0.322% (inactive) | 6.19% (inactive) |  |  | -2.31% (inactive) | -12% (inactive) | inactive | 1.01% (inactive) |  | 0.715%
11 | CC1(C)CC(N)CC(C)(CN)C1 (centres undefined) | inactive | inactive |  |  | -8.73% | inactive | inactive | -12.5% | 4.46% (inactive) |  | -1.29% (inactive) |  | -3.48% (inactive) | inactive | -2.66% (inactive) | -2.22% (inactive) | inactive | -2.15% (inactive) | inactive | -18%
